In PubChem BioAssay AID1347426 (Functional Genomics Laboratory (NCATS/FGL), 2020):
In all, about 31,000 sequences went through this assay and about 1,400 (4.5%) were called active. The full list was thinned out, with actives kept by preference. A number with no mark means an inactive call.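 How the source made its calls: active means median seed-adjusted z-score above 1 or below -1; inactive means the rest.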

Assay: Novel Modifiers of Survival Motor Neuron (SMN) Protein: Gene Identification via Genome-wide siRNA Screen
Conditions: HEK293T SMN2-luciferase reporter, siRNA knockdown, 72 h; actives lie on both sides
Excerpt: Spinal muscular atrophy (SMA) is the most common neuromuscular autosomal recessive disorder and one of the leading genetic causes of infant death. SMA results from mutations inducing loss of function or deletion in the survival of motor neuron-1 gene (SMN1), leading to deficiency of the survival motor neuron (SMN) protein. Although a second nearly identical gene, SMN2, is retained in humans, its expression primarily produces an aberrantly spliced isoform that is largely unstable and quickly degraded. We performed a genome-wide RNAi screen using a cell-based reporter assay to identify genes and pathways that modulate SMN protein stability. The screen identified over 200 genes that led to the greatest increase or decrease in luciferase expression.
Using HEK293T cells stably expressing a luciferase reporter that combines the promoter and splicing based cassettes in tandem with the major portion of the native SMN2 cDNA with luciferase, we performed a genome-wide RNAi screen to identify modulators of SMN protein levels. Luciferase is expressed when full-length SMN protein is generated with luminescence signal proportional to SMN protein levels. Our luciferase-based reporter assay was used to screen Ambion Silencer Select Human Druggable Genome siRNA library (10418 genes, 3 unique siRNAs per gene) using lipid-based reverse transfection.
Briefly, 1 pmol of each siRNA was spotted to a well of a 384-well plate (Corning, Corning, NY) and 20 microL of serum-free DMEM containing […] of Lipofectamine RNAiMax (Life Technologies, Carlsbad, CA) was then added to each well. Transfected cells were maintained at 37 degrees C in 5% CO2 for 72 hours, 20 microL of ONE-Glo Reagent (Promega) was added to wells for luciferase quantification. Raw luminescence reads were normalized to Ambion(R) Silencer(R) Negative Control #2 siRNA, then log10 transformed. A robust statistical measure of median absolute deviation (MAD) to standardize siRNA activities from each screen. Common Seed Analysis was used to help prioritize clean hits as opposed to those appearing to arise from seed based off-target effects. Candidate modulators were defined as the genes having a MAD score greater than 1.0 or less than -1.0.

Question: For AGAACAACGUGAAGGCACATT against TNPO2, which median seed-adjusted z-score is on record?
Answer: 0.0785

Question: Which median seed-adjusted z-score does the source give for GGCUUCUUGUCCAACCCUATT against CILP here?
Answer: 0.0436

Question: For GGAAGAAAGUAUAAUAGAATT against MAFG, which median seed-adjusted z-score is on record?
Answer: 0

Question: Which median seed-adjusted z-score does the source give for GAAGUGUUUGAAUCUCGUATT against AKAP3 here?
Answer: 0.0138

Question: For GGGUUUUUGCGCUUCAAAATT against GALNAC4S-6ST, which median seed-adjusted z-score is on record?
Answer: 0.218

Question: With GGAAGUUCAUGCCUCUGGATT against UBA7 as the sequence, how does the median seed-adjusted z-score read?
Answer: 2.41 (active)

Question: For GACAUAUGCAAGAACUAUATT against PSAP, which median seed-adjusted z-score is on record?
Answer: 0.107

Question: With GCAGAGGAGUCAAUGCUAUTT against ARL8B as the sequence, how does the median seed-adjusted z-score read?
Answer: -0.477

Question: Which median seed-adjusted z-score does the source give for GAACAUAUCAAGACCGGUUTT against MED30 here?
Answer: -2.06 (active)

Question: Which median seed-adjusted z-score does the source give for UGAUGGAAGUUGUCACUUATT against BLK here?
Answer: -0.274

Question: Which median seed-adjusted z-score does the source give for CCAGCAAUGAGAAAAAUCUTT against HOXA2 here?
Answer: 0.335

Question: With CGACAAGUCUUCGACCUGATT against DGKZ as the sequence, how does the median seed-adjusted z-score read?
Answer: 0

Question: With GCCUUCUACACUUACAUGATT against EVX1 as the sequence, how does the median seed-adjusted z-score read?
Answer: 1 (active)

Question: With GGAUACUUCAGGACUAGAATT against PNN as the sequence, how does the median seed-adjusted z-score read?
Answer: 1.29 (active)

Question: For UCCUAACCUCAGAAACUGATT against CAPS, which median seed-adjusted z-score is on record?
Answer: -1.25 (active)

Question: For CGAUAUGGAAAAUCCCUAUTT against ANXA10, which median seed-adjusted z-score is on record?
Answer: 0.0445

Question: With GGAUAGAGGUUUCCAGUUUTT against CNBP as the sequence, how does the median seed-adjusted z-score read?
Answer: -1.14 (active)

Question: Which median seed-adjusted z-score does the source give for GACUCUUCUGACUAACAUATT against DACH1 here?
Answer: 0.562

Question: With GGUGCUCUCGGUUGCACAATT against U2AF1 as the sequence, how does the median seed-adjusted z-score read?
Answer: 2.08 (active)

Question: For GGACGAUCACUGUUGUGCATT against RBM22, which median seed-adjusted z-score is on record?
Answer: 0.0259

Question: For GGGCAGUUGAUGAACGAAUTT against COG2, which median seed-adjusted z-score is on record?
Answer: 0.791

Question: For GGCCUUACGGGUGUAGUAATT against ZNF419, which median seed-adjusted z-score is on record?
Answer: 0.0405

Question: With GGCUUGAAGUAUGGAAAAATT against QRICH1 as the sequence, how does the median seed-adjusted z-score read?
Answer: -1.04 (active)

Question: For GCACUGAUGACAACAACUATT against HTR1F, which median seed-adjusted z-score is on record?
Answer: -0.127

Question: Which median seed-adjusted z-score does the source give for GGGUUGGUUUGGGCCUGAATT against SOX12 here?
Answer: 0.478

Question: For GGAUCUCACAGGUUCCGUUTT against LARS2, which median seed-adjusted z-score is on record?
Answer: 0.25

Question: With CUACCAGGAUGUUGAUAAATT against ZNF761 as the sequence, how does the median seed-adjusted z-score read?
Answer: 0.291

Question: For CCUUAUCCGCUACCUCCAATT against TAF5L, which median seed-adjusted z-score is on record?
Answer: 0.409

Question: For CAAGACUGCUGAUGAGUUUTT against HSD17B3, which median seed-adjusted z-score is on record?
Answer: 0.734

Question: With GUACAAGAGAUAAUGCAAATT against TFPI as the sequence, how does the median seed-adjusted z-score read?
Answer: -0.0076

Question: With GCAGAAUUACAAGACAAGATT against VWA5A as the sequence, how does the median seed-adjusted z-score read?
Answer: 0

Question: With CAGUUAUGUUCUACGCAGATT against KCND2 as the sequence, how does the median seed-adjusted z-score read?
Answer: -0.245

Question: Which median seed-adjusted z-score does the source give for GCACGAGCCUUUCUCCAGUTT against RNASE7 here?
Answer: 1.07 (active)

Question: With GAUCAGGUGCUGUUCCAUATT against DGAT2L3 as the sequence, how does the median seed-adjusted z-score read?
Answer: 0.247

Question: With GAAAGUCCAGAUGAGGAUATT against KLF9 as the sequence, how does the median seed-adjusted z-score read?
Answer: 0.767

Question: For CCACGUACCCUUCAUCAAATT against KIF11, which median seed-adjusted z-score is on record?
Answer: -0.381

Question: For CAGAUUGUCUGAUUCGAUUTT against TRIP11, which median seed-adjusted z-score is on record?
Answer: 0.333

Question: For GAACAUUGGUGACUAUAUUTT against GRIP2, which median seed-adjusted z-score is on record?
Answer: -0.0256

Question: For GAAACCCGGUGAAAAGAAATT against VARS2, which median seed-adjusted z-score is on record?
Answer: 0.288

Question: With GAACUGUGAAUUAGAUGUATT against F9 as the sequence, how does the median seed-adjusted z-score read?
Answer: 0.332

Question: For GAGCAGUACUGGGAAGAGATT against CARD14, which median seed-adjusted z-score is on record?
Answer: -0.104

Question: For GAUCGUUGCAAAGUUCUUATT against CPSF6, which median seed-adjusted z-score is on record?
Answer: -2.38 (active)

Question: Which median seed-adjusted z-score does the source give for GCAGGCUAAUCGCAAUGAATT against ANXA13 here?
Answer: -0.467

Question: Which median seed-adjusted z-score does the source give for CCUUACCUGGAGUACCCAATT against PMPCA here?
Answer: -0.985

Question: Which median seed-adjusted z-score does the source give for GGAUCCUAUUGAGAGGCUATT against HS2ST1 here?
Answer: 0.421

Question: For CUUUUUACGUGAGCGUAUATT against NAP1L1, which median seed-adjusted z-score is on record?
Answer: 0.263

Question: Which median seed-adjusted z-score does the source give for CAGUGAAUAUGGAACCGGATT against CHD3 here?
Answer: 0.589

Question: Which median seed-adjusted z-score does the source give for GGAUAUCUUCUAUGAUCUATT against SMAD7 here?
Answer: -0.25

Question: With GGAGAUCUCUCGUCUCAAUTT against KCNH4 as the sequence, how does the median seed-adjusted z-score read?
Answer: -0.769

Question: For GCCUACUUCAUUCAUCAUATT against KSR1, which median seed-adjusted z-score is on record?
Answer: 0.0873

Question: For GCGUGGAACCGGACAUCAATT against TPSD1, which median seed-adjusted z-score is on record?
Answer: 0.0848

Question: With CGUGGAAUACUAGAGCAAATT against ACTL6A as the sequence, how does the median seed-adjusted z-score read?
Answer: 1.11 (active)

Question: For CUAAAAGACCGAACAAUAATT against HNRPUL1, which median seed-adjusted z-score is on record?
Answer: -0.047

Question: For GGAUCGGAUAAAUAACAGUTT against HEY2, which median seed-adjusted z-score is on record?
Answer: -0.0831

Question: For GAGAGCAACUUAAAGACGATT against ST18, which median seed-adjusted z-score is on record?
Answer: 0.0762
